# Pf growth 96h = Primary qHTS for delayed death inhibitors of the malarial parasite plastid, 96 hour incubation | AID 504834, 2011 | P. falciparum luciferase reporter growth, 96 h | Potency, µM (doses to about 28.7 µM), for the others: at the highest dose activity change, negative = inhibition, hits mostly inhibitors | 320,000 compounds, 6.9% hits; further: on the % scale 0 is the no-effect control and ±100 the full control effect
#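 96 h incubation, 37 C, 5% CO2, of luciferase-reporter P. falciparum-infected RBCs (2% hematocrit, 0.05% parasitemia final) with test compounds; endpoint luminescence.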
# SARS PLP yeast = qHTS of Yeast-based Assay for SARS-CoV PLP. S. cerevisiae expressing SARS-CoV PLpro, growth rescue. Potency, µM (top dose mostly 32.9 µM), for the others: at the top dose activity, positive = growth rescue, usual class: activators. 330,000 compounds, 0.19% hits. AID 485353, 2010; calls by dose curve; further: 0% is about no effect; nearly all actives have a fitted effect of over 55% in size
# AMA1-RON2 inh = qHTS for Inhibitors of AMA1-RON; Towards Development of Antimalarial Drug Lead: Primary Screen | AlphaScreen AMA1-biotinylated RON2 peptide binding | 360,000 compounds, 0.2% hits | AID 720542, 2013 | Potency, µM (top dose mostly 58.2 µM), without a hit: top-dose activity change, negative = inhibition, actives largely listed as inhibitors;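 further: 0% = vehicle wells and -100% = peptide control; nearly all actives have a fitted effect of over 45% in size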
#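 AMA1 (3D7) with his tag at 25 nM final met compounds first, then biotinylated RON2 peptide at 25 nM; detection used donor plus acceptor beads, 10 µg/mL apiece, read by AlphaScreen after 30 min at room temperature.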
# Pf growth 48h = Primary qHTS for delayed death inhibitors of the malarial parasite plastid, 48 hour incubation; P. falciparum luciferase growth in erythrocytes, 48 h; Potency, µM (top dose mostly 28.7 µM), inactives show top-dose activity change, negative = inhibition, usual class: inhibitors; 310,000 compounds, 5.9% hits; further: on the % scale 0 is the no-effect control and ±100 the full control effect
#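 Parasite viability was followed by luminescence of a genomically integrated firefly luciferase. Cultures held 0.1% parasitemia at 2% hematocrit (final), incubated under 5% CO2 at 37 C.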
# The depositor's hits bear a star; u = inconclusive; x = no result given. The list is not random: actives were taken first. Their share in the collection is about 9.4%. Unless noted, the call rests on the fitted dose curve; in most records, active means well fitted curve in the direction sought with a large enough effect; inconclusive means small, poorly fitted or top-dose-only effect, or another doubt; inactive means no such curve, though single readings can be large; an effect the other way counts as inactive or inconclusive. Potency means the concentration at half of the fitted maximal effect.
SMILES,Pf growth 96h,SARS PLP yeast,AMA1-RON2 inh,Pf growth 48h
Cc1cc(Cl)nc(Cl)c1C(=O)N1CCOCC1,u,2%,1%,-21%
Cc1cc(N2CCN(C)CC2)nc2ccc(NC(=S)NCCN3CCc4ccccc4C3)cc12,u,1%,-14%,9.3µM*
O=C(c1c[nH]c(C(=O)C(Cl)(Cl)Cl)c1)c1ccccc1Br,u,-1%,4%,13µM*
CCC1=Nc2cc(C(=O)NCc3ccco3)ccc2Sc2ccccc21,11%,-32%,-17%,7.4µM*
Cc1c(C)c2c(OCC(=O)N[C@@H](Cc3ccccc3)C(=O)O)cc3c(c2oc1=O)CCC(C)(C)O3,u,0%,0%,u
NC(=O)c1ccc(NC(=O)Nc2ccc3c(c2)OCO3)cc1,26%,-4%,-13%,53%
CCn1cc(/C=N\NC(=O)c2ccc3c(c2)c(C)c(C)n3Cc2ccccc2)c(C)n1,10µM*,5%,-15%,x
COc1ccccc1CN1CCC(n2nccc2NC(=O)c2ccccc2Cl)CC1,u,1%,-5%,u
CCc1c(C)c(C#N)c2nc3ccccc3n2c1NCCN(C)C,-11%,-9%,9%,9.3µM*
Nc1ccc2c3c(cccc13)CC2,u,-12%,-5%,u
CCOC(=O)[C@H]1[C@H]2COc3cc(OC)ccc3[C@@H]2N2C(=O)CN(Cc3ccc(C)cc3)C(=O)[C@@]12C,2.6µM*,-16%,-11%,10µM*
Cc1cccnc1NC(=O)c1ccc2nc(N)sc2c1,12%,11%,-7%,x
C=CCC(O)c1c(-c2ccccc2)nn(C)c1Cl (configuration not stated),-6%,-4%,7%,15%
CCCCN(Cc1nc2ccccc2c(=O)[nH]1)C(=O)COc1ccc(F)cc1Cl,3.7µM*,0%,43%,2.6µM*
N#Cc1ccc(OCC(O)CN2CCN(CC(O)COc3ccc(C#N)cc3)CC2)cc1 (configuration not stated),u,-1%,13%,-2%
CC(=O)N(CCC1(c2ccc(C)cc2)CCOC(C(C)C)C1)Cc1ccco1 (configuration not stated),4.1µM*,-2%,-21%,5.9µM*
O=S(=O)(c1ccc(OCC(O)CN2CCN(c3ccccc3O)CC2)cc1)N1CCOCC1 (configuration not stated),11%,-3%,-9%,u
CCN(CC)CC(=O)N1c2ccccc2Oc2c(c(=O)n(C)c(=O)n2C)C1c1cccc([N+](=O)[O-])c1 (configuration not stated),u,1%,6%,5.9µM*
COc1ccc(Cc2nnc(NC(=O)c3ccc(OC)c(OC)c3)s2)cc1OC,21%,1%,3%,-10%
CC(=O)N(CCC1(C(C)C)CCOC(C)(C)C1)Cc1ccco1 (configuration not stated),-27%,4%,-5%,u
COc1cc(CNc2ccc(O)cc2)cc(Br)c1OCc1ccccc1,60%,-4%,49%,u
Cc1nc(NC(=O)c2ccccc2)sc1-c1csc(Nc2cccc(Cl)c2)n1,2.6µM*,-2%,x,9.3µM*
CC1CCN(Cc2ccc(NC(=O)C3CCN(c4nnc(-n5cccc5)s4)CC3)cc2)CC1,8%,1%,-2%,7.4µM*
Cc1c(C)c2c(OCC(=O)NCC(O)c3ccccc3)cc3c(c2oc1=O)CCC(C)(C)O3 (configuration not stated),4.7µM*,2%,-5%,u
O=C(Nc1ccc(Oc2ccc3c(c2)C(=O)N(c2ccc(O)cc2)C3=O)cc1)c1cccs1,u,3%,7%,26%
SMILES,Pf growth 96h,SARS PLP yeast,AMA1-RON2 inh,Pf growth 48h
COc1cc(O)c(C(CCN2CCCC2)c2cc(OC)c(OC)c(OC)c2)c(OC)c1 (configuration not stated),2.9µM*,-5%,-6%,4.1µM*
C[C@@H]1COC(=O)[C@H](CC(=O)OC(C)(C)C)C/C=C\C[C@H](CC(=O)NCCO)C(=O)N1,x,-42%,0%,x
Cc1ccc(CNC(=O)C(=O)NCCC2CCCCN2S(=O)(=O)c2ccccc2)cc1 (configuration not stated),u,8%,-1%,-32%
CC(C)(C)N1C(=O)[C@H]2[C@@H](c3ccc(Br)cc3)N3C(=O)N(c4cccc(F)c4)C(=O)[C@@]3(Cc3ccccc3)[C@H]2C1=O,4.7µM*,3%,-9%,5.2µM*
COc1cc(OC)nc(Nc2nc(C(N)Cc3ccccc3)cs2)n1 (configuration not stated),x,x,44%,x
COc1ccc(-n2ccn(CC(=O)Nc3ccccc3OC)c(=O)c2=O)cc1,54%,-11%,29%,17%
COc1cc(CN2CCCC(C)C2)ccc1OCc1ccccc1 (configuration not stated),-14%,4%,-16%,1%
Cc1c(C(=O)N(C)c2cccc(Cl)c2)cnn1-c1ccccc1,u,-5%,-15%,9.3µM*
CC(=O)N(Cc1cc2cc(C)c(C)cc2n2nnnc12)CC1COCCO1 (configuration not stated),2.9µM*,-6%,13%,33%
CCCCOc1c(Br)cc(CNCCCN2CCOCC2)cc1OC,10µM*,-10%,4%,13µM*
COc1ccc(Br)cc1/C=N/NS(=O)(=O)c1ccccc1,x,x,-1%,x
COCCNc1nc(SCc2ccccc2)nc2sc3c(c12)CCC3,u,-13%,9%,u
CN(C)CCN(CC1CCCN(Cc2ccccc2F)C1)C(=O)c1ccc(F)cc1 (configuration not stated),0%,-3%,4%,u
CCOC(=O)[C@H]1[C@H]2COc3ccc(Cl)cc3[C@@H]2N2C(=O)CN(Cc3ccc(OC)cc3)C(=O)[C@@]12C,6.6µM*,u,-11%,7.4µM*
O=C(CCCCCn1c(=O)[nH]c2ccsc2c1=O)NCc1ccc(F)cc1,x,-4%,-13%,u
CCOC(=O)N1CCN(C(=O)CCNS(=O)(=O)c2cc(Br)cnc2N)CC1,190%,2%,-9%,0%
Cn1c(=O)oc2cc(S(=O)(=O)N3CCC(C(=O)N4CC=C(c5ccccc5)CC4)CC3)ccc21,u,1%,6%,x
Cc1cnc(C(=O)OCC(=O)Nc2ccc(C)c(S(=O)(=O)N(C)C)c2)cn1,-7%,-8%,-3%,u
COc1ccc(Nc2ccc3c(c2)=NC2(CCCCC2)[N+]=3[O-])cc1,u,-23%,-26%,12µM*
COc1ccc(-c2ccoc2)cc1[C@H]1[C@H]2C=CC[C@@H](C)[C@@H]2C(=O)N1Cc1ccccc1,u,-15%,0%,10µM*
O=C(O)CCCNc1cc(N2CCN(C(=O)c3ccco3)CC2)c2noc3c2c1C(=O)c1ccccc1-3,u,-14%,-27%,u
Cc1cc(=O)oc2c3c(cc(OCC(=O)NCc4ccccc4)c12)OC(C)(C)CC3,12µM*,-3%,-5%,u

# High-throughput results as filed in PubChem BioAssay.
